Screening results from PubChem.
Sampled rows, rich in hits. Any-hit rate of the full collection: about 0.4%.
GAA spleen mod – inhibits or activates alpha-glucosidase in human spleen homogenate. P10253. human spleen homogenate, 4-MU-alpha-glucoside fluorescence. Potency, µM (titrated, usually from 79.9 µM), for the others: top-dose activity change, negative = inhibition, actives largely listed as inhibitors. 0.006% of 240,000 active;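 also: potency is read from the fitted curve at half-maximal effect; 0% = enzyme with vehicle and -100% = no enzyme basal signal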
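AC50 values come from Hill-equation fits of concentration-response data, normalized to no-enzyme and full-activity controls. Enzyme source: 1 ug human spleen homogenate; 1 mM fluorogenic 4-MU glucoside, pH 5.0 citrate buffer, 37 C, 40 min.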
GAA inh – alpha-glucosidase (human) inhibition; purified human GAA, 4-MU-alpha-glucoside fluorescence; Potency, µM (series often up to 76.9 µM), inactives show at the top dose activity change, negative = inhibition, usual class: inhibitors; 0.005% of 200,000 active;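 also: potency is read from the fitted curve at half-maximal effect; plate controls were uninhibited enzyme wells for no effect and no-enzyme background for full effect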
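Endpoint fluorogenic read: 20 min room-temperature reaction of 4 nM human alpha-glucosidase with 400 uM 4-methylumbelliferyl-alpha-D-pyranoside, pH 5.0, quenched with 1M NaOH/1M glycine pH 10. AC50 from Hill modeling.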
aGal spleen mod – alpha-galactosidase A (human) modulation; P06280; human spleen homogenate, 4MU-alpha-Gal fluorescence, 40 min; Potency, µM (titrated, usually from 80 µM), without a hit: top-dose activity change, negative = inhibition, usual class: inhibitors; 0.008% of 240,000 active; AID 2107;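 also: potency is read from the fitted curve at half-maximal effect; 0% = enzyme with vehicle and -100% = no enzyme basal signal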
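Human spleen homogenate (1 ug) was the enzyme source, with 4-methylumbelliferyl-alpha-D-galactopyranoside (1 mM final) in pH 5.0 citrate buffer with 0.01% Tween-20. Compounds were titrated; after 40 min at 37C, NaOH/glycine stop, 4-MU fluorescence read; AC50 from Hill fits.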
GLA inh pH 4.5 – alpha-galactosidase A (human) inhibition, pH 4.5; activity change, negative = inhibition, % at 105 µM; P06280; purified enzyme, 4-MU-alpha-Gal fluorescence, pH 4.5; 230,000 tested, under 10 active;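 also: 0% = full activity with enzyme and -100% = basal without enzyme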
GAA glycogen – inhibitors or activators of human alpha-glucosidase glycogen cleavage; P10253; recombinant GAA, glycogen substrate, Amplex Red glucose oxidase fluorescence; Potency, µM (highest dose often 76.4 µM), without a hit: at the highest dose activity change, negative = inhibition, most hits filed as inhibitors; 0.38% of 300,000 active;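 also: potency is read from the fitted curve at half-maximal effect; 0% = full enzyme reaction and -100% = no-enzyme basal signal; the screen sought inhibitors and activators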
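Recombinant human alpha-glucosidase (4 nM final) hydrolysed bovine liver glycogen (30 ug) for 40 min at 37 C in pH 5.0 citrate/phosphate with 0.01% Tween-20. Released glucose detected by glucose oxidase/Amplex Red, Ex 573/Em 610 nm. Compounds up to 77 uM; AC50 from Hill fits.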
Starred values were filed as active, the others as inactive; u = inconclusive; x = no result given; [ ] = dose if it differs, or a comment. Calls follow the shape of the dose curve; as a rule, active = well fitted curve in the direction sought with a large enough effect; inconclusive = small, poorly fitted or top-dose-only effect, or another doubt; inactive = no such curve, though single readings can be large; an effect the other way counts as inactive or inconclusive.

SMILES | GAA spleen mod | GAA inh | aGal spleen mod | GLA inh pH 4.5 | GAA glycogen
N#CCCCS(=O)(=O)c1nc2ccccc2s1 | -1% | x | -4% | -4 | x
O=S(=O)(NCc1ccco1)c1cccc(S(=O)(=O)N2CCOCC2)c1 | 1% | -5% | 2% | 9 | -2%
Oc1ccccc1OCc1nc2ccccc2s1 | 0% | -9% | 0% | -2 | -30%
CCCCCCC#CC1C=CC(OC(C)=O)C(COC(C)=O)O1 (stereo not given) | -2%[17.4 µM] | x | 17%[17.5 µM] | x | x
Nc1ccc(Nc2ccccc2)c(Cl)c1 | -5% | 0% | -3% | -3 | 35µM*
COc1ccc(/C=N/c2oc(-c3ccccc3)cc2C#N)cc1OC | 1% | 3% | 9% | 8 | 25µM*
COc1ccc(NCN2C(=O)C3C4C=CC(C4)C3C2=O)cc1 (stereo not given) | -4% | -2% | 2% | -3 | 28µM*
COc1ccc(C2c3sc(=O)[nH]c3SCC2C(N)=O)cc1 (stereo not given) | 8% | x | 5% | -3 | u
O=C(O)c1cc(NCc2ccc3c(c2)OCO3)ccc1N1CCOCC1 | 5% | -1% | 8% | 5 | 5µM*
